# In ChEMBL document CHEMBL1961873, “Compounds: GSK PKIS; Assays: Nanosyn kinase panel” (2012):
# Values joined by “and” are separate entries in the source; they are usually repeats but may differ in a detail not shown here. Equal entries are not always repeated.
# Columns and labels:
# [1] = biological target: T1, Serine/threonine-protein kinase D2 (Homo sapiens) (UniProt Q9BZL6); conditions: at 1 µM;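 note: mean value of PRKD2 inhibition, from the GSK PKIS screening panel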
# T1 sequence (whole entry): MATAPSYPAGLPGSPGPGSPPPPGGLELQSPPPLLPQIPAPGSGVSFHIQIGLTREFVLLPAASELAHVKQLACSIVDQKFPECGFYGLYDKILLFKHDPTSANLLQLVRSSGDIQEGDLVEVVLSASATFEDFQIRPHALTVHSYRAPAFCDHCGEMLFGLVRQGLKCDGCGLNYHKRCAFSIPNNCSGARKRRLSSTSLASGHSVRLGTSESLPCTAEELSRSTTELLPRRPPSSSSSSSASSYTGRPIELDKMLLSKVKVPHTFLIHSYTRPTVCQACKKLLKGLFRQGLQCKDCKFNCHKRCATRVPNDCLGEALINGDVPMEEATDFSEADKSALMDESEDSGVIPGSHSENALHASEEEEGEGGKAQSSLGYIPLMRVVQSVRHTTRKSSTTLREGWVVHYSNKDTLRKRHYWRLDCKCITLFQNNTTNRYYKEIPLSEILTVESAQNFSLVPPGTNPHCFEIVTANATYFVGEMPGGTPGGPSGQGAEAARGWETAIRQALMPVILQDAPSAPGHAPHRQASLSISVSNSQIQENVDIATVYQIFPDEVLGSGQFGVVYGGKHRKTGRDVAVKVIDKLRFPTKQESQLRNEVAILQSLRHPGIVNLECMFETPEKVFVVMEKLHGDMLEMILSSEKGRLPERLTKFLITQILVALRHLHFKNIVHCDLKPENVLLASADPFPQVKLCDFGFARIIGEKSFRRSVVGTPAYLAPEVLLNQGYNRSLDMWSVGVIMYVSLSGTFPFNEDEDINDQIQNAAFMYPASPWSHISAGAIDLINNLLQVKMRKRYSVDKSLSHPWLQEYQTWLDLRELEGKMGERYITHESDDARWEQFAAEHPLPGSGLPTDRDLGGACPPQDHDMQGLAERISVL
# [2] = biological target: T2, Serine/threonine-protein kinase D3 (Homo sapiens) (UniProt O94806); conditions: at 0.1 µM
# T2 sequence (whole entry): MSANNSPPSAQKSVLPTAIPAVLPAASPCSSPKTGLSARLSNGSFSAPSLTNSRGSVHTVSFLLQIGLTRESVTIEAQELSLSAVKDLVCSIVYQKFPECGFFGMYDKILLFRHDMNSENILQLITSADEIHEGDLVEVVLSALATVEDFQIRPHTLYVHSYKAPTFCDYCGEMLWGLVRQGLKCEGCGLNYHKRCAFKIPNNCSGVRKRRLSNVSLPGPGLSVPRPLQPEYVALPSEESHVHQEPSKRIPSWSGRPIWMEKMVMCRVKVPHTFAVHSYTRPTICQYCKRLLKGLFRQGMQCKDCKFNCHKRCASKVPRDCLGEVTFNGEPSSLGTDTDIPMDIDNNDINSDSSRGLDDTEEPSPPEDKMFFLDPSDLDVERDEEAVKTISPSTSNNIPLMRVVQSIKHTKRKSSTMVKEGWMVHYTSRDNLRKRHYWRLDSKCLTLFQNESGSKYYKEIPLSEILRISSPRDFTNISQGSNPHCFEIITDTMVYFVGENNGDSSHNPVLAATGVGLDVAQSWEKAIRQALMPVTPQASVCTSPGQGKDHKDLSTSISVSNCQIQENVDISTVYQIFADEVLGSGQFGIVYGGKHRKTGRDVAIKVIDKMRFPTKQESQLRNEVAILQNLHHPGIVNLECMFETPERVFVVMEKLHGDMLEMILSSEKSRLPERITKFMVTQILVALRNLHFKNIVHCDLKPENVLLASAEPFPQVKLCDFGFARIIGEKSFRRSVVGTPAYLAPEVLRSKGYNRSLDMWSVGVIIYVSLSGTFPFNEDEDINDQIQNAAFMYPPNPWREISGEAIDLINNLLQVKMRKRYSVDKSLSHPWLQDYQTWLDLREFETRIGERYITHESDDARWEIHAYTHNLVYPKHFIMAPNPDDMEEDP
# [3] = biological target: T2, Serine/threonine-protein kinase D3 (Homo sapiens); conditions: at 1 µM
# [4] = biological target: T3, cGMP-dependent protein kinase 1 (Homo sapiens) (UniProt Q13976); conditions: at 0.1 µM
# T3 sequence (whole entry): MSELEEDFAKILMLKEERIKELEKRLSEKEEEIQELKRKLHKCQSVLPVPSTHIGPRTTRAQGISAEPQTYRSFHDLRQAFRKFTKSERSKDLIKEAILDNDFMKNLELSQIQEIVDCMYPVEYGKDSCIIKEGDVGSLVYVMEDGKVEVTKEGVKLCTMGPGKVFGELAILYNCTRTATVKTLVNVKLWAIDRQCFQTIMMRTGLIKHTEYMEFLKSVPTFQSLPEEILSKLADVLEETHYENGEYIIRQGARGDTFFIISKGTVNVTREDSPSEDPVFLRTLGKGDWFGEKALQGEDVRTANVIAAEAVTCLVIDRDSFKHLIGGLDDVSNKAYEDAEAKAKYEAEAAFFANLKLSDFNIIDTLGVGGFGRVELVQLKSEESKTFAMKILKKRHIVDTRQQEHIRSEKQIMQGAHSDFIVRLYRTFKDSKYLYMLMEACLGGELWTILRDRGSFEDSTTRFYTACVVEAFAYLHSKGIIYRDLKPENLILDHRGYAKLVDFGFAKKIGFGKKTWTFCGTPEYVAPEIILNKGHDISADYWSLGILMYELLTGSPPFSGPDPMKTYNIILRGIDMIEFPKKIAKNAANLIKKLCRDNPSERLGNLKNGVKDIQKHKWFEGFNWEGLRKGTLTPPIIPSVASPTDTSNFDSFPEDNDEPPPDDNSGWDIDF
# [5] = biological target: T3, cGMP-dependent protein kinase 1 (Homo sapiens); conditions: at 1 µM
# [6] = biological target: T4, cGMP-dependent protein kinase 2 (Homo sapiens) (UniProt Q13237); conditions: at 0.1 µM
# T4 sequence (whole entry): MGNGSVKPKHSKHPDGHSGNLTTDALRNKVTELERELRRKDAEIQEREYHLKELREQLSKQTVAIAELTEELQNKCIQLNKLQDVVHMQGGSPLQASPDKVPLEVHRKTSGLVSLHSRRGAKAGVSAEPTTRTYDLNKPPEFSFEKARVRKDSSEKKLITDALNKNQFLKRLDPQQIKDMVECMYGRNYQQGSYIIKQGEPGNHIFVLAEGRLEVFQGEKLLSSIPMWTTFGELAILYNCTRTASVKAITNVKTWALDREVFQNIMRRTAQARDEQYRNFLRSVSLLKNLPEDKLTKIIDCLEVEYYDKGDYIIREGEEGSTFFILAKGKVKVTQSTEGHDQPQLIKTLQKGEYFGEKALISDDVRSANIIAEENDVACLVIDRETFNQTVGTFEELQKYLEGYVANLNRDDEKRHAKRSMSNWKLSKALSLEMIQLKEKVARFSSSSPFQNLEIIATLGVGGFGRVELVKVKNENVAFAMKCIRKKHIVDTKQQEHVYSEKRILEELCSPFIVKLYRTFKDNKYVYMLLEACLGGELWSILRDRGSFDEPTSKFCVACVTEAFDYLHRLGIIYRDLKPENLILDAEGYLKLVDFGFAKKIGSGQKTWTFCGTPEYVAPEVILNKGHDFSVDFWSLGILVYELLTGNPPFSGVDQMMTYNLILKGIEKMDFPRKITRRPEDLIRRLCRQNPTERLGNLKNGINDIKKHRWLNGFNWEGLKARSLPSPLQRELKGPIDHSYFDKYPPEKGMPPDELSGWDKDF
# [7] = biological target: T4, cGMP-dependent protein kinase 2 (Homo sapiens); conditions: at 1 µM
# [8] = biological target: T5, cAMP-dependent protein kinase catalytic subunit PRKX (Homo sapiens) (UniProt P51817); conditions: at 0.1 µM
# T5 sequence (whole entry): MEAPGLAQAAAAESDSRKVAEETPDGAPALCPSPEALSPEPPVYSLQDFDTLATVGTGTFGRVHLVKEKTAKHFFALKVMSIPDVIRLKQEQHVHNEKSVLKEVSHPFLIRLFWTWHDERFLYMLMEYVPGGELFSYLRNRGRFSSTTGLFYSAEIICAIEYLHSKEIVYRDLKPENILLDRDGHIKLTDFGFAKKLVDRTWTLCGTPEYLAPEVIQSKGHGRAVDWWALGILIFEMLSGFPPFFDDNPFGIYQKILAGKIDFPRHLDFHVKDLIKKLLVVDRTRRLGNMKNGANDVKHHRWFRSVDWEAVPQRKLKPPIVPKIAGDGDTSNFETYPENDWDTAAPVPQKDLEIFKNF
# [9] = biological target: T5, cAMP-dependent protein kinase catalytic subunit PRKX (Homo sapiens); conditions: at 1 µM
# [10] = biological target: Rho-associated protein kinase 1 (Homo sapiens) (UniProt Q13464); conditions: at 0.1 µM
# Sequence of Rho-associated protein kinase 1 (Homo sapiens) (Q13464 2-1354 limits assumed): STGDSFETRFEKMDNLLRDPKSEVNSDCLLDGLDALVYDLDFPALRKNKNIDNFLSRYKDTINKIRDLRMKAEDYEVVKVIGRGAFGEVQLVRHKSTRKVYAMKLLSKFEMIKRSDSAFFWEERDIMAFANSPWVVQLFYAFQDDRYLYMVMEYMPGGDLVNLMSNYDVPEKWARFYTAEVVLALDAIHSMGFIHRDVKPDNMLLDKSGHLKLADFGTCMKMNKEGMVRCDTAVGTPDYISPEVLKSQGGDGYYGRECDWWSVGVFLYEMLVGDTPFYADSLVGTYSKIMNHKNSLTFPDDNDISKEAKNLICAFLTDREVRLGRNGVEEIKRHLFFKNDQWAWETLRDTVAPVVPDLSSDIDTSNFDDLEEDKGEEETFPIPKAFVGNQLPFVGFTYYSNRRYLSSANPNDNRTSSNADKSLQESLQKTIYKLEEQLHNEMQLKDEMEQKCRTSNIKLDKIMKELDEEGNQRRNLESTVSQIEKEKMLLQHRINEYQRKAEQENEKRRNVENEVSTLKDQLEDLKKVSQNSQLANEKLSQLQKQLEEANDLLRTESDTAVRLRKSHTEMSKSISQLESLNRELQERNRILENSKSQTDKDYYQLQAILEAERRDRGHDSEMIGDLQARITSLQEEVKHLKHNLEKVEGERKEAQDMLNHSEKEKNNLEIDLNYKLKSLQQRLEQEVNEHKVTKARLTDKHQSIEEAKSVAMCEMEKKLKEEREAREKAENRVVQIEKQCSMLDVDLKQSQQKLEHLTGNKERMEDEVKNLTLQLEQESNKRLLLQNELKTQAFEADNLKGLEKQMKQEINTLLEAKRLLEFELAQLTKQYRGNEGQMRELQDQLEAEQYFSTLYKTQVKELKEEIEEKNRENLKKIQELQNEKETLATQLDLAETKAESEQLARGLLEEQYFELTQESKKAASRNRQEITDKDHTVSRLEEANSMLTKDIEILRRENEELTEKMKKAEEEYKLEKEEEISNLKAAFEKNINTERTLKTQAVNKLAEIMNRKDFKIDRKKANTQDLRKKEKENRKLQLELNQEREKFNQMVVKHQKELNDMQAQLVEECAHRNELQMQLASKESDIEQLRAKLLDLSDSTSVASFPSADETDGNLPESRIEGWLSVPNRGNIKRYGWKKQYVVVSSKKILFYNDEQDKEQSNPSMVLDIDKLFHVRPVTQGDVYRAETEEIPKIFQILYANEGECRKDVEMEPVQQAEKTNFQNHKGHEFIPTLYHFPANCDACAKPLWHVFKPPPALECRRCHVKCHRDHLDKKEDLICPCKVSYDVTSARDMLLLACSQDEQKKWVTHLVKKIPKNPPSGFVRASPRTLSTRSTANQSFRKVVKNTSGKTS
# [11] = biological target: Rho-associated protein kinase 1 (Homo sapiens) (UniProt Q13464); conditions: at 1 µM
# [12] = biological target: Rho-associated protein kinase 2 (Homo sapiens) (UniProt O75116); conditions: at 0.1 µM
# Sequence of Rho-associated protein kinase 2 (Homo sapiens) (O75116 whole entry, looked up): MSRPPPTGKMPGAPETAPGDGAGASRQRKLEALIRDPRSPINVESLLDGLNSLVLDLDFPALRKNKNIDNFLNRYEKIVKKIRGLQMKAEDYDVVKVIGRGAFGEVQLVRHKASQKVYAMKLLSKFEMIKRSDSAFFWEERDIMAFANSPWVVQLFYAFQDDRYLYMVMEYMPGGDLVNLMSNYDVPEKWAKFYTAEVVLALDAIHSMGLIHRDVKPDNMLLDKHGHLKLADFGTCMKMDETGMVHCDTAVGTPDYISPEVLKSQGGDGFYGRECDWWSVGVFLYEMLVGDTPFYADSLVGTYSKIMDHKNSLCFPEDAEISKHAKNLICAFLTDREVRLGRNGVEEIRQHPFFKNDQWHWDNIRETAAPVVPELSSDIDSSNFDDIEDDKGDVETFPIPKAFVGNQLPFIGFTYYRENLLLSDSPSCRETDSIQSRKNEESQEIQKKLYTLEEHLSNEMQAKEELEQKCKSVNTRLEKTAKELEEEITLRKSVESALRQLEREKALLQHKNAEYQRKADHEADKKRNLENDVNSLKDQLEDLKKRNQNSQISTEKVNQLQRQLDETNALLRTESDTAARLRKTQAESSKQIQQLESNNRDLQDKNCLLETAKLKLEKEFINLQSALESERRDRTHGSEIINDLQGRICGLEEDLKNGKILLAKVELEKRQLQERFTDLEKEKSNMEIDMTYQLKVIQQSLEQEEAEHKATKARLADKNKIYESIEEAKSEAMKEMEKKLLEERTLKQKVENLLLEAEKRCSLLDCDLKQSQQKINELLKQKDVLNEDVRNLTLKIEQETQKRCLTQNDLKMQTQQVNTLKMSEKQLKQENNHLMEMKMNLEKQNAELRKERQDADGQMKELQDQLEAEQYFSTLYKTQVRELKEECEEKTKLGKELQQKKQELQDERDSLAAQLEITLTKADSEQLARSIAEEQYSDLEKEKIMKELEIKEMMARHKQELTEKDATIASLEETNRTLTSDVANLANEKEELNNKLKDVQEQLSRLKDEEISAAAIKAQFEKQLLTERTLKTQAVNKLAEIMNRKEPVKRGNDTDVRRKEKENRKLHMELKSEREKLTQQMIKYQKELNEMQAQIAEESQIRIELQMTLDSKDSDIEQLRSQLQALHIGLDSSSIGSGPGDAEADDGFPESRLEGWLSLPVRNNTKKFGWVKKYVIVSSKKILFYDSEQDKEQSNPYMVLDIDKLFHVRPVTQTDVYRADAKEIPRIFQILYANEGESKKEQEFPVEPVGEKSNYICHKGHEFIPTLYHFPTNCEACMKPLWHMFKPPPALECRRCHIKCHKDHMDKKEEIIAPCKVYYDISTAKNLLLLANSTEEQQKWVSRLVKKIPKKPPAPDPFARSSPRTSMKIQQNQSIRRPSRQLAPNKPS
# [13] = biological target: Rho-associated protein kinase 2 (Homo sapiens) (UniProt O75116); conditions: at 1 µM
# [14] = biological target: Ribosomal protein S6 kinase alpha-1 (Homo sapiens) (UniProt Q15418); conditions: at 0.1 µM
# Sequence of Ribosomal protein S6 kinase alpha-1 (Homo sapiens) (Q15418 whole entry): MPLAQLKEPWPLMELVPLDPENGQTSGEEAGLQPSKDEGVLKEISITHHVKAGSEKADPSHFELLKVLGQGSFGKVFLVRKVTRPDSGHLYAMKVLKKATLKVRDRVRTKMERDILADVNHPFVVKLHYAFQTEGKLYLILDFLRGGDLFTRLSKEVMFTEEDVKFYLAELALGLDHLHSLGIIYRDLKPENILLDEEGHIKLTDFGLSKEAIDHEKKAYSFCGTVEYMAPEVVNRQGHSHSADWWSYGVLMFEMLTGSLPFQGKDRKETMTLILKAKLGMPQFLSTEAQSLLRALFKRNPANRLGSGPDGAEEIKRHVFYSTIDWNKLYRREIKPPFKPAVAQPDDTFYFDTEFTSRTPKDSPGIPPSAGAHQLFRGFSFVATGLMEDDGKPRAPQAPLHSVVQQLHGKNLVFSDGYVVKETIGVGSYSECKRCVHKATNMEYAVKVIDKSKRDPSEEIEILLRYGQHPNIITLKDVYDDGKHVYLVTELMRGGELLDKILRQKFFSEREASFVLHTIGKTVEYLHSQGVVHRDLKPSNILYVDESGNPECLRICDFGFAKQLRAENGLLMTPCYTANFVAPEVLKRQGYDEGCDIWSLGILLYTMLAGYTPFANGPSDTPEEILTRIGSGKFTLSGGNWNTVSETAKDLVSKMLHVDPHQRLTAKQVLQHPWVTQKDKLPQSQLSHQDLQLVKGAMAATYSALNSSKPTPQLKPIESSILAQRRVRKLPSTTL
# [15] = biological target: Ribosomal protein S6 kinase alpha-1 (Homo sapiens) (UniProt Q15418); conditions: at 1 µM
# [16] = biological target: Ribosomal protein S6 kinase alpha-3 (Homo sapiens) (UniProt P51812); conditions: at 0.1 µM
# Sequence of Ribosomal protein S6 kinase alpha-3 (Homo sapiens) (P51812 whole entry): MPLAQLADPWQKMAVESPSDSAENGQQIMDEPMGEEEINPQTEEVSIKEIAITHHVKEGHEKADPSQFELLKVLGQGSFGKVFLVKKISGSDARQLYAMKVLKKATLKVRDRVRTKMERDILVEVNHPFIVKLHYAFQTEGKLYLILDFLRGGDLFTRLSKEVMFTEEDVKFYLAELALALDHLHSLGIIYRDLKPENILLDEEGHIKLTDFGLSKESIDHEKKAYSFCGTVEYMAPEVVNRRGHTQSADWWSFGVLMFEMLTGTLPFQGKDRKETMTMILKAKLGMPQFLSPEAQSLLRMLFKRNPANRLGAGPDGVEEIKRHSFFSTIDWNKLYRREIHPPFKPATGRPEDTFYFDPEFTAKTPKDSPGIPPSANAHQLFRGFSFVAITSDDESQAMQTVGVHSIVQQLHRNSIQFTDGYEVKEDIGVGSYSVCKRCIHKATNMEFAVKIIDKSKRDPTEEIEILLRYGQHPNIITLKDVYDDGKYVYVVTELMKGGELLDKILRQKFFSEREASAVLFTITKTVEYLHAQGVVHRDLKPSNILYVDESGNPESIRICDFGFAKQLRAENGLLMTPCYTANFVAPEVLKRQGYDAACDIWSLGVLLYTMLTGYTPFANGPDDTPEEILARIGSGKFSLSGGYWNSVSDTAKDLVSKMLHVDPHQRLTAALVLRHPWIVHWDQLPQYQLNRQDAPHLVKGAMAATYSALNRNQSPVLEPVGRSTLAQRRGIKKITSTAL
# [17] = biological target: Ribosomal protein S6 kinase alpha-3 (Homo sapiens) (UniProt P51812); conditions: at 1 µM
# [18] = biological target: Ribosomal protein S6 kinase alpha-2 (Homo sapiens) (UniProt Q15349); conditions: at 0.1 µM
# Sequence of Ribosomal protein S6 kinase alpha-2 (Homo sapiens) (Q15349 whole entry): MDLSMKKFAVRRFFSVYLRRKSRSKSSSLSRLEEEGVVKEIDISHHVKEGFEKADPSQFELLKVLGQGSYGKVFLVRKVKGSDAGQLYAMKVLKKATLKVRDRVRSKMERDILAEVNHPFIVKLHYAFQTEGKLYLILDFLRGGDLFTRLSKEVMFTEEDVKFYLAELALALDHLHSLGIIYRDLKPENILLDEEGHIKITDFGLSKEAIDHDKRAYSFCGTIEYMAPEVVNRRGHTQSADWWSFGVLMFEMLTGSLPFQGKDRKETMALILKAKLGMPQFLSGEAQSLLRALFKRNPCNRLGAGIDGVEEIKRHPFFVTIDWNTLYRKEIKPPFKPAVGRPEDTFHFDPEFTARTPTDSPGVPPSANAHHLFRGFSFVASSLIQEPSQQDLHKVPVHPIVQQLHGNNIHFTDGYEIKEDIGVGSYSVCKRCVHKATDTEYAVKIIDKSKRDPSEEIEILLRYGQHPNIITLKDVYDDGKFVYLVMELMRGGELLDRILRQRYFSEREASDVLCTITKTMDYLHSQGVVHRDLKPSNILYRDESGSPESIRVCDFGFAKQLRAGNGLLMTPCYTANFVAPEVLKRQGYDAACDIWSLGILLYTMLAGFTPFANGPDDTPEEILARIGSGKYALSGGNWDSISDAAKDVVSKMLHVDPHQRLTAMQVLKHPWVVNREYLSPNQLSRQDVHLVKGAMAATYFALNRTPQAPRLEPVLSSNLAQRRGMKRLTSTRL
# [19] = biological target: Ribosomal protein S6 kinase alpha-2 (Homo sapiens) (UniProt Q15349); conditions: at 1 µM
# [20] = biological target: Ribosomal protein S6 kinase alpha-6 (Homo sapiens) (UniProt Q9UK32); conditions: at 0.1 µM;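 note: reported value is the mean inhibition of RSK4, from the GSK PKIS kinase inhibitor screen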
SMILES,inhibition [1],inhibition [2],inhibition [3],inhibition [4],inhibition [5],inhibition [6],inhibition [7],inhibition [8],inhibition [9],inhibition [10],inhibition [11],inhibition [12],inhibition [13],inhibition [14],inhibition [15],inhibition [16],inhibition [17],inhibition [18],inhibition [19],inhibition [20]
Cn1c(-c2nonc2N)nc2cnccc21,10.4%,2.73%,8.54%,3.02%,15%,6.01%,38.7%,2.45%,6.56%,10.8%,52.4%,20%,67.5%,9.65%,44.8%,3.58%,23%,8.32%,41.4%,2.49%
COc1cc(N2CCN(C(C)C)CC2)ccc1Nc1nc(Nc2cccc3ncccc23)c2cc[nH]c2n1,4.37%,-0.78%,4.56%,-1.01%,2.36%,0.84%,0.42%,0.02%,-0.18%,0.12%,0.37%,0.02%,0.45%,0.19%,3.05%,1.66%,5.2%,1.37%,3.33%,0.58%
CNC(=O)c1sc(-n2cnc3cc(OC)c(OC)cc32)cc1OCc1ccccc1C(F)(F)F,4.27%,4.09%,4.54%,2.58%,2.12%,1.27%,1.38%,2.66%,1.17%,0.61%,0.26%,2.94%,1.36%,1.1%,2.58%,1.77%,3.02%,2.72%,2.3%,0.81%
Nc1nonc1-c1nc2cnccc2n1C1CC1,18.3% and 17.4%,5.14% and 1.26%,21.9% and 19.9%,13.6% and 15.4%,50.7% and 56.1%,36.7% and 40.2%,65.8% and 69.3%,3.44% and 4.71%,23.7% and 26.4%,43.6% and 46.2%,79.3% and 77.8%,56.4% and 54.3%,81% and 77.9%,66.3% and 63.6%,84.2% and 79.4%,46.1% and 47%,79% and 75.8%,67% and 69.5%,90.9% and 91.2%,10.3% and 11.7%
O=C(O[C@H]1CN[C@H](C#Cc2cc3ncnc(Nc4ccc5c(ccn5Cc5cc(F)ccc5F)c4)c3s2)C1)N1CCOCC1,5.35%,5.21%,6.35%,2.6%,3.55%,2.56%,3.72%,2.19%,2.67%,0.77%,3.4%,2.86%,5.23%,1.53%,1.62%,0.96%,0.89%,3.56%,2.57%,1.53%
OCCCNc1nccc(-c2c(-c3ccc(F)cc3)nn3cc(C(F)(F)F)ccc23)n1,16.9%,4.73%,33.9%,1.52%,4.78%,2.03%,3.96%,0.4%,-0.76%,0.15%,2.58%,2.07%,2.72%,1.23%,2.41%,0.38%,1.08%,1.69%,2.43%,0.24%
